Screening results (PubChem)
The entries come from a sample that favours hits as a whole.
APEX1 inh – APE1 (human) endonuclease inhibition; P27695; recombinant APE1, TAMRA/BHQ-2 abasic DNA cleavage fluorescence; Potency, µM (series often up to 65.8 µM), most hits filed as inhibitors; hit rate 0.35% among 350,000; further: nearly all actives have a fitted effect of over 55% in size
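APE1 at 0.75 nM preincubated 15 min at room temperature with compound. Reaction then started with 50 nM double-stranded THF-abasic substrate labelled with TAMRA/BHQ-2, and 525/598 nm fluorescence read kinetically. Activity taken as third-minus-first read difference, normalized to DMSO and NSC13755 controls.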
BLM helicase inh – inhibitors of human Bloom syndrome helicase BLM | P54132 | recombinant BLM DNA unwinding, fluorescence dequenching | Potency, µM (doses to about 56.1 µM), usual class: inhibitors | hit rate 0.2% among 350,000 | AID 2528; further: nearly all actives have a fitted effect of over 35% in size
L3MBTL1 block – L3MBTL1 (human) inhibition; hit rate 0.66% among 230,000; Q9Y468; AlphaScreen L3MBTL1–H3K9me1 peptide binding; Potency, µM (titrated, usually from 57.1 µM), actives largely listed as inhibitors; further: nearly all actives have a fitted effect of over 60% in size
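First, the protein-peptide complex forms for 30 min at room temperature (L3MBTL1 50 nM, biotinylated H3K9me1 peptide 75 nM). Next, compounds are pin-transferred and incubated 30 min. Finally, AlphaScreen beads are added and read after 30 min.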
RECQ1 inh-1 – RECQ1 (human) helicase inhibition. Potency, µM (top dose mostly 57.3 µM), hits mostly inhibitors. P46063. RECQ1 DNA unwinding, red fluorescence kinetic read. hit rate 0.54% among 240,000. AID 2549; further: nearly all actives have a fitted effect of over 30% in size
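RECQ1T1 50 nM; forked duplex (20 bp + 30-nt ss tails) 200 nM, ATP 2 mM final; pH 8.0, 2 mM MgCl2, 2.5 ug/ml poly(dI-dC); 15 min compound preincubation; discontinuous kinetic read over 2 h at RT.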
KAT2A inh – blocks human GCN5L2 histone acetyltransferase; Q92830; GCN5L2 HAT assay, ThioGlo1 CoA-SH fluorescence; Potency, µM (series often up to 58.9 µM), hits mostly inhibitors; hit rate 0.21% among 390,000
Target sequence (Q92830 whole entry, looked up): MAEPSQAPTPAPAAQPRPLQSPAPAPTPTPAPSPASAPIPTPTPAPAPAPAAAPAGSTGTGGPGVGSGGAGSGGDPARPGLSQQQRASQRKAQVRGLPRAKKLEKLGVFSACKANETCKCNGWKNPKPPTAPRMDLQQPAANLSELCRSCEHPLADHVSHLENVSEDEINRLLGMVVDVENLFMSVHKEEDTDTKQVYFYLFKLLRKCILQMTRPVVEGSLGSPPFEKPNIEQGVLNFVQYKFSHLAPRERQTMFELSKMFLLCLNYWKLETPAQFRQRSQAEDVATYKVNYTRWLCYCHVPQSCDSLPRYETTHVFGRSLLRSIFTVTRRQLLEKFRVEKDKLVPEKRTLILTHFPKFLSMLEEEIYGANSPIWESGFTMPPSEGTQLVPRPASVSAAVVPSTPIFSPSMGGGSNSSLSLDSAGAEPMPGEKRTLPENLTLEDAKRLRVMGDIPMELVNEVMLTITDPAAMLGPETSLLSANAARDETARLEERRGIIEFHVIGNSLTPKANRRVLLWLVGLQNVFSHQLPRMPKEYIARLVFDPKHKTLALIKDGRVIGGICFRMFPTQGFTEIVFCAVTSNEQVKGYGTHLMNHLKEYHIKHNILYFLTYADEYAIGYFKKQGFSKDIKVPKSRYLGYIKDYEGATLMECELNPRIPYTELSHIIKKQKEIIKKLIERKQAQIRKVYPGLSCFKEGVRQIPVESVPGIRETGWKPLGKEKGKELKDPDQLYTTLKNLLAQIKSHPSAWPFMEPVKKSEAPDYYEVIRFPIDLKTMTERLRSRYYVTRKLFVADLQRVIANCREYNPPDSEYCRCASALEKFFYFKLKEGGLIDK
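Free CoA generated was detected with ThioGlo1 (50uM) fluorescence at Ex340nm/Em540nm, read immediately and after 20 min at room temperature. Enzyme, 20 nM in HEPES pH 7.5 buffer, saw compounds 15 min before adding 75uM H3(1-25) peptide and 70uM acetyl-CoA.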
JMJD2E inh – JMJD2E (human) inhibition; AID 2147; Potency, µM (top dose mostly 57.1 µM), actives largely listed as inhibitors; hit rate 1.6% among 230,000; JMJD2E catalytic domain, FDH-coupled NADH fluorescence (FDH is formaldehyde dehydrogenase); B2RXH2; active means well fitted inhibition curve with a large enough effect, not every such curve was filed as active; inconclusive means small, poorly fitted or top-dose-only effect, or another doubt; inactive means no such curve, though single readings can be large or run the other way; further: nearly all actives have a fitted effect of over 50% in size
RECQ1 conf – confirmation of human RECQ1 helicase inhibitors; AID 2708; RECQ1 helicase DNA unwinding, fluorescence; shares compounds with RECQ1 inh-1; Potency, µM (series often up to 229 µM), usual class: inhibitors; hit rate 28% among 610; further: nearly all actives have a fitted effect of over 45% in size
RECQ1 ADP FP – counter-screen for RECQ1 inhibitors: ADP displacement. shares compounds with RECQ1 inh-1. ADP fluorescence polarization displacement counterscreen. Potency, µM (titrated, usually from 228 µM), hits mostly inhibitors. hit rate 27% among 530. AID 2711; further: nearly all actives have a fitted effect of over 45% in size
RECQ1 inh-2 – confirmation of human RECQ1 helicase inhibitors. hit rate 15% among 1,100. shares compounds with RECQ1 inh-1. AID 504841. recombinant RECQ1 DNA unwinding, red fluorescence. Potency, µM (doses to about 119 µM), usual class: inhibitors; further: nearly all actives have a fitted effect of over 50% in size
Hits are given with their value; 0 = inactive; ? = inconclusive; - = not tested or not shown; [ ] = dose if it differs, or a comment. Unless noted, the call rests on the fitted dose curve; in most records, active means well fitted curve in the direction sought with a large enough effect; inconclusive means small, poorly fitted or top-dose-only effect, or another doubt; inactive means no such curve, though single readings can be large; an effect the other way counts as inactive or inconclusive.

SMILES	APEX1 inh	BLM helicase inh	L3MBTL1 block	RECQ1 inh-1	KAT2A inh	JMJD2E inh	RECQ1 inh-2	others
C=CCn1c(SCC(=O)N2c3ccccc3Sc3ccccc32)nnc1-c1ccco1	0	0	0	0	0	0	-	RECQ1 conf=0;RECQ1 ADP FP=0
Cn1c(C(=O)O)c(CC(=O)NCC2COc3ccccc3O2)c2ccccc21 (centres undefined)	0	0	0	0	0	0	-	RECQ1 conf=0;RECQ1 ADP FP=0
CC1CN(S(=O)(=O)c2csc(C(=O)Nc3ccccc3)c2)CC(C)O1 (centres undefined)	0	0	-	-	0	-	-
Cc1c(C(=O)N2CCCCC2)c(S(=O)(=O)N2c3ccccc3CC2C)c(C)n1C (centres undefined)	0	0	-	-	0	-	-
COc1ccccc1Nc1nnc(SCC(=O)N2CCCC2=O)s1	0	0	0	0	0	0	-
O=c1c(O)c(-c2ccc(O)cc2)oc2cc(O)cc(O)c12	?	0	-	0	0	?	-
CC[C@H](C)[C@H](NC(=O)[C@H](C)NC(=O)[C@H](Cc1cnc[nH]1)NC(=O)[C@@H]1CCCN1C(=O)CNC(=O)[C@H](CC(C)C)NC(=O)[C@H](CC(C)C)NC(=O)[C@H](Cc1ccc(O)cc1)NC(=O)CNC(=O)[C@H](C)NC(=O)[C@H](CO)NC(=O)[C@H](CC(N)=O)NC(=O)[C@H](CC(C)C)NC(=O)[C@@H](NC(=O)[C@H](Cc1c[nH]c2ccccc12)NC(=O)CN)[C@@H](C)O)C(=O)N[C@@H](CC(=O)O)C(=O)N[C@@H](CC(N)=O)C(=O)N[C@@H](Cc1cnc[nH]1)C(=O)N[C@@H](CCCNC(=N)N)C(=O)N[C@@H](CO)C(=O)N[C@@H](Cc1ccccc1)C(=O)N[C@@H](CO)C(=O)N[C@@H](CC(=O)O)C(=O)N[C@@H](CCCCN)C(=O)N[C@@H](Cc1cnc[nH]1)C(=O)NCC(=O)N[C@@H](CC(C)C)C(=O)N[C@H](C(N)=O)[C@@H](C)O	0	0	-	0	0	-	-
O=C1CSC(=S)N1Cc1cccnc1	?	0	-	25µM	0	0	?
CCN1C(=O)C(CC(=O)Nc2ccc(OC)cc2)N(CCc2ccccc2)C1=S (centres undefined)	0	0	0	0	0	0	-
Cc1cc(C(=O)Nn2c(C3CCCCC3)nc3ccccc3c2=O)ccc1[N+](=O)[O-]	0	0	0	25.1µM	0	0	0
O=C(O)CCC(=O)N1CCc2cc(S(=O)(=O)NC3CCCC3)ccc21	0	0	0	0	0	0	-	RECQ1 conf=0;RECQ1 ADP FP=0
COc1ccc(S(=O)(=O)N2CC(C(=O)O)Oc3ccc(CC(=O)O)cc32)cc1 (centres undefined)	0	0	0	0	0	0	-	RECQ1 conf=0;RECQ1 ADP FP=0
CCN(c1ccccc1)S(=O)(=O)c1ccc(C(=O)NC2CCN(Cc3ccccc3)CC2)cc1	0	-	0	-	0	-	-
C[C@H](NC(=O)c1nc[nH]c1C(=O)N[C@@H](Cc1ccccc1)C(=O)OCc1ccccc1)c1ccccc1	0	0	0	39.8µM	0	0	0
CCn1c(SCC(=O)N2c3ccccc3Sc3ccccc32)nnc1-c1ccco1	0	0	0[11.4 µM]	0	0	0	-
CCOC(=O)c1cc(CC)sc1NC(=O)COc1ccccc1C	-	0	-	-	0	-	-
Cc1c(CN(C)C(=O)c2cc(-c3ccccc3)nc3ccc(Br)cc23)cnn1C	-	0	-	-	0	-	-
COc1cccc(C2CC(=O)Nc3c2c(=O)[nH]c2ncnn32)c1OC (centres undefined)	-	0	-	-	0	-	-
COc1ccccc1C1CC(=O)Oc2cc3c(cc21)OCO3 (centres undefined)	32µM	0	-	35µM	28µM	-	28µM
COc1ccccc1-n1c(SCC(=O)O)nnc1-c1ccc(S(=O)(=O)N2CCCCC2)cc1	0	0	-	0	0	0	-	RECQ1 conf=0;RECQ1 ADP FP=0
C/C(=N\NC(=O)CN1CCCCC1)c1ccccc1O	0	0	-	-	0	-	-
CCN(CC(=O)Nc1c(F)cccc1F)C(=O)CC1CCCCC1	0	-	0	-	0	-	-
Cc1ccc(C2=CC(C)(c3ccc(C)cc3)Nc3nc(C(F)(F)F)nn32)cc1 (centres undefined)	0	0	0	?	0	0	0
C[C@@H](NC(=O)c1nc[nH]c1C(=O)N[C@@H](Cc1ccccc1)C(=O)OCc1ccccc1)c1ccccc1	0	0	0	0	0	0	-
CC1CC=CC2C1C(=O)N(Cc1ccccc1)C2c1ccc(-c2ccc(N(C)C)cc2)cc1F (centres undefined)	0	0	-	0	-	-	-
SMILES	APEX1 inh	BLM helicase inh	L3MBTL1 block	RECQ1 inh-1	KAT2A inh	JMJD2E inh	RECQ1 inh-2	others
Cc1cnc(CNc2ncnc3ccc(-c4ccc(N(C)C)cc4)cc23)cn1	0	0	-	25.1µM	0	-	?
c1cc2c3c(cccc3c1)C(N1CCCCCC1)=N2	0	0	0	0	0	?	-
O=C1C=CC2=C3c4cc(O)c(O)cc4C[C@]3(O)COC2=C1	10µM	0	-	11.2µM	0	12.6µM	-	RECQ1 conf=112µM;RECQ1 ADP FP=6.31µM
c1cncc(CNc2nc(-c3ccoc3)nc3ccccc23)c1	0	0	-	0	0	?	-
Cc1ccc(/C=C/c2onc(C)c2S(=O)(=O)N2CCC(C(=O)NCc3ccc(N(C)C)cc3)CC2)cc1	-	0	-	-	0	-	-
O=C1OC2(c3ccc(O)cc3Oc3cc(O)ccc32)c2ccccc21	28.2µM	35.5µM	-	31.6µM	?	-	79.4µM
Cn1nnc(NC(=O)c2ccc(C(C)(C)C)cc2)n1	0	0	0	20µM	0	0	0
CCOC(=O)C1CCC(CN(Cc2ccc(OC)cc2)S(=O)(=O)c2ccc(F)c(C(=O)Nc3ccc(C)c(C)c3)c2)CC1 (centres undefined)	-	0	-	-	0	-	-
COc1ccc(Cc2[nH]n3c(=O)c(Cl)c(C)nc3c2-c2ccccc2)cc1	?	0	0	0	0	0	-
CCN1C(=O)C(CC(=O)Nc2ccc(F)cc2)N(CCc2ccc(OC)cc2)C1=S (centres undefined)	0	0	0	22.4µM	0	0	0
CC(C)CO/N=C1/C[C@@H](O)[C@@H](O)[C@@H]2[C@@H]3C(=O)N(C(C)(C)C)C(=O)[C@H]3CC[C@@H]12	0[12.4 µM]	0[12.4 µM]	-	0[11.5 µM]	-	-	-
O=C(O)c1ccc2c(c1)C(=O)N(c1cccc(S(=O)(=O)Nc3cccc(C(F)(F)F)c3)c1)C2=O	0	0	0	0	0	0	-
COc1cc(/C=C(\C#N)c2nc3ccccc3[nH]2)cc(OC)c1O	?	0	0	?	0	0	56µM
Cc1oc(C)c2c(=O)ccc3c(c12)OC(N)=C(C#N)C3c1ccccc1Cl (centres undefined)	0	?	?	?	0	17.8µM	0
Cc1ccc(OCCn2cc(Br)c(=O)[nH]c2=O)cc1	0	0	0	0	0	0	-
COc1ccccc1-c1nnc2n1N=C(c1ccc(O)c(O)c1)CS2	?	0	0	31.6µM	0	25.1µM	?
Cc1ccc(Cn2c(=O)n(CCc3ccccc3)c(=O)c3c(C)c(C)sc32)cc1	-	0	-	-	0	-	-
Cc1[nH][nH]c(=O)c1C(c1ccc(-c2cccc(Cl)c2)o1)c1c(C)[nH][nH]c1=O	0	?	-	0	0	?	-
O=C(Nc1nc(-c2ccccc2)cs1)Nc1ccc(F)cc1F	0	0	0	?	0	0	0
COC(=O)c1sc2ccccc2c1NC(=O)c1ccc(S(=O)(=O)N2CCCC(C)C2)cc1 (centres undefined)	0	0	0	0	0	0	-
COc1ccc(OC)c(Nc2nc3nonc3nc2N2CCCC(C)C2)c1 (centres undefined)	0	0	0	0	0	0	-
CC(=O)N1N=C(c2ccccc2)OC1c1ccc([N+](=O)[O-])s1 (centres undefined)	?	0	-	35µM	0	14µM	?
Cn1cc(/C=C2/SC(=O)N(CC(=O)Nc3ccc4c(c3)OCO4)C2=O)c2ccccc21	0	0	0	0	?	0	-
